# In PubChem BioAssay (EPA / NIEHS):
# Activity calls are given as the source filed them. Rule for the calls: active = hit-call score of the fitted dose curve at least 0.9, where 1 is the maximum; inactive = score below 0.9.
# Tests used:
# Conditions in all cases: mRNA level, 48 h; actives raise or lower the signal
# MYC, MYC (gene 4609) = assay: LTEA_HepaRG_MYC: Life Technologies and Expression Analysis (LTEA) Assay for MYC using HepaRG (AID 2283518)
# In short: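 HepaRG, ~100,000 cells/well, collagen I; 48 h plating; serum-free induction medium; 48 h dosing, duplicate, 100 uM top, half-log, 0.5% DMSO; total RNA → qRT-PCR MYC; gain/loss fit vs DMSO.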
# [1] = read-out: matrix metalloproteinase-3 (MMP3), MMP3 (gene 4314); assay: LTEA_HepaRG_MMP3: Life Technologies and Expression Analysis (LTEA) Assay for matrix metalloproteinase-3 (MMP3) using HepaRG (AID 2283519)
# In short: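 qRT-PCR read-out of MMP3 mRNA (normalised to three housekeeping genes) in HepaRG liver cells after 48 h chemical exposure; 8-point half-log series, top 100 uM, 0.5% DMSO vehicle. Bidirectional curve fitting against DMSO baseline.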
# [2] = read-out: Paternally Expressed 10 (PEG10), PEG10 (gene 23089); assay: LTEA_HepaRG_PEG10: Life Technologies and Expression Analysis (LTEA) Assay for Paternally Expressed 10 (PEG10) using HepaRG (AID 2283520);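 for AC50: differentiated HepaRG human liver cells in serum-free induction medium with 0.5% DMSO; PEG10 transcript by qRT-PCR normalised to ACTB GAPDH and POLR2A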
# In short: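 PEG10 transcript measured by Fluidigm qRT-PCR, normalized to three housekeeping genes, in HepaRG cells treated 48 h (highest 100 uM, half-log steps, 0.5% DMSO vehicle). Cells plated 48 h before switching to serum-free induction medium.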
# [3] = read-out: Protein phosphatase 2A (PPP2R4), PTPA (gene 5524); assay: LTEA_HepaRG_PPP2R4: Life Technologies and Expression Analysis (LTEA) Assay for Protein phosphatase 2A (PPP2R4) using HepaRG (AID 2283522)
# In short: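 Expression was quantified by Fluidigm qRT-PCR normalised to three housekeeping genes after 48 h treatment. Human HepaRG cells received an 8-point series from 100 µM downward by half-logs, in duplicate with 0.5% DMSO vehicle and 1 mM phenobarbital as induction control.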
# [4] = read-out: Phosphatase and tensin (PTEN), PTEN (gene 5728); assay: LTEA_HepaRG_PTEN: Life Technologies and Expression Analysis (LTEA) Assay for Phosphatase and tensin (PTEN) using HepaRG (AID 2283523)
# In short: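 HepaRG, 48 h exposure, 8-pt half-log series from 100 uM top, 0.5% DMSO vehicle, duplicates. Readout: Fluidigm qRT-PCR of PTEN transcript; housekeeping normalization (ACTB, GAPDH, POLR2A). Gain or loss fitted relative to DMSO baseline.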
# [5] = read-out: Pyruvate Dehydrogenase Kinase 4 (PDK4), PDK4 (gene 5166); assay: LTEA_HepaRG_PDK4: Life Technologies and Expression Analysis (LTEA) Assay for Pyruvate Dehydrogenase Kinase 4 (PDK4) using HepaRG (AID 2283525)
# In short: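 HepaRG (human liver line), 48 h chemical exposure, 8-pt half-log CRC top 100 uM, 0.5% DMSO vehicle, duplicates. Readout: TaqMan qRT-PCR of PDK4 mRNA, housekeeping-normalized; gain/loss fit relative to DMSO baseline.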
# [6] = read-out: NAD(P)H dehydrogenase [quinone] 1 (NQO1), NQO1 (gene 1728); assay: LTEA_HepaRG_NQO1: Life Technologies and Expression Analysis (LTEA) Assay for NAD(P)H dehydrogenase [quinone] 1 (NQO1) using HepaRG (AID 2283526)
# In short: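 NQO1 transcript induction or loss measured by TaqMan qRT-PCR, referenced to three housekeeping genes and fitted bidirectionally against 0.5% DMSO. HepaRG cultures exposed 48 h, duplicate, eight-point half-log series, top 100 uM.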
# [7] = read-out: Nuclear factor erythroid 2-related factor 2 (Homo sapiens) (UniProt Q16236); assay: LTEA_HepaRG_NFE2L2: Life Technologies and Expression Analysis (LTEA) Assay for Nuclear factor erythroid 2-related factor 2 (NFE2L2) Transcription Factor using HepaRG (AID 2283527)
# In short: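 HepaRG, 48 h dosing, 8-pt half-log series from 100 uM in 0.5% DMSO, duplicates. Read-out: NFE2L2 mRNA by qRT-PCR (ACTB/GAPDH/POLR2A normalization). Bidirectional curve fit vs DMSO baseline.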
# [8] = read-out: Signal transducer and activator of transcription 3 (Homo sapiens) (UniProt P40763); assay: LTEA_HepaRG_STAT3: Life Technologies and Expression Analysis (LTEA) Assay for Signal transducer and activator of transcription (STAT3) using HepaRG (AID 2283529)
# In short: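 HepaRG, 48 h exposure, 8-pt half-log series (top 100 uM), 0.5% DMSO vehicle, duplicates. Readout: STAT3 transcript by Fluidigm qRT-PCR, housekeeping-normalized; bidirectional fit vs DMSO baseline.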
# [9] = read-out: solute carrier (SLCO1B1), SLCO1B1 (gene 10599); assay: LTEA_HepaRG_SLCO1B1: Life Technologies and Expression Analysis (LTEA) Assay for solute carrier (SLCO1B1) using HepaRG (AID 2283530)
# In short: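 HepaRG, serum-free induction medium, 48 h dosing, 8-pt half-log from 100 uM, 0.5% DMSO vehicle, duplicates. Readout: SLCO1B1 mRNA, qRT-PCR, ACTB/GAPDH/POLR2A normalization; up or down fit vs DMSO.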
# [10] = read-out: sulfotransferase 2A1 (SULT2A1), SULT2A1 (gene 6822); assay: LTEA_HepaRG_SULT2A1: Life Technologies and Expression Analysis (LTEA) Assay for sulfotransferase 2A1 (SULT2A1) using HepaRG (AID 2283531)
# In short: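 Transcript levels of SULT2A1, quantified by qRT-PCR and normalized to three housekeeping genes, serve as the readout. Human HepaRG cultures receive test chemicals for 48 h at up to 100 uM in half-log steps, with 0.5% DMSO vehicle.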
# [11] = read-out: Transforming Growth Factor (TGFA), TGFA (gene 7039); assay: LTEA_HepaRG_TGFA: Life Technologies and Expression Analysis (LTEA) Assay for Transforming Growth Factor (TGFA) using HepaRG (AID 2283532)
# In short: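 qRT-PCR read-out of TGFA transcript, normalized to three housekeeping genes, fitted bidirectionally against 0.5% DMSO baseline. Human HepaRG cultures received chemicals for 48 h at eight half-log concentrations, top 100 uM.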
# [12] = read-out: Transforming Growth Factor (TGFB1), TGFB1 (gene 7040); assay: LTEA_HepaRG_TGFB1: Life Technologies and Expression Analysis (LTEA) Assay for Transforming Growth Factor (TGFB1) Transporter using HepaRG (AID 2283533)
# In short: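 HepaRG, 48 h post-plating, switched to serum-free induction medium; chemicals 100 uM top, half-log, 8 pts, 0.5% DMSO, dup; 48 h exposure; RNA → Fluidigm TaqMan qRT-PCR; norm ACTB/GAPDH/POLR2A; bidirectional fit vs DMSO.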
# TIMP1, TIMP1 (gene 7076) = assay: LTEA_HepaRG_TIMP1: Life Technologies and Expression Analysis (LTEA) Assay for TIMP1 using HepaRG (AID 2283534)
# In short: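 Readout is TIMP1 mRNA level measured by qRT-PCR and normalized to three housekeeping genes. Human HepaRG cells were treated for 48 h in duplicate at eight concentrations up to 100 uM (0.5% DMSO); gain or loss fitted against DMSO.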
# [13] = read-out: Tumor necrosis factor receptor 1 (TNFRSF1A), TNFRSF1A (gene 7132); assay: LTEA_HepaRG_TNFRSF1A: Life Technologies and Expression Analysis (LTEA) Assay for Tumor necrosis factor receptor 1 (TNFRSF1A) using HepaRG (AID 2283535)
# In short: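 Read-out is TNFRSF1A transcript level by TaqMan qRT-PCR, normalized to three housekeeping genes, scored as gain or loss of signal versus 0.5% DMSO. Human HepaRG cells received test chemicals for 48 h at up to 100 uM (half-log series).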
# [14] = read-out: Thyroid Hormone Responsive (THRSP), THRSP (gene 7069); assay: LTEA_HepaRG_THRSP: Life Technologies and Expression Analysis (LTEA) Assay for Thyroid Hormone Responsive (THRSP) using HepaRG (AID 2283536)
# In short: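 qRT-PCR read-out (Fluidigm TaqMan), housekeeping-normalized (ACTB/GAPDH/POLR2A). HepaRG, 48 h chemical exposure, 8-pt half-log series from 100 uM in 0.5% DMSO, duplicates. Bidirectional curve fit vs 0.5% DMSO baseline.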
# [15] = read-out: Cellular tumor antigen p53 (Homo sapiens) (UniProt P04637); assay: LTEA_HepaRG_TP53: Life Technologies and Expression Analysis (LTEA) Assay for Tumor Protein P53 (TP53) using HepaRG (AID 2283537)
# In short: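 TP53 transcript measured by qRT-PCR, normalized to three housekeeping genes, after 48 h treatment of human HepaRG cultures with chemicals from 100 uM downward in half-log steps (0.5% DMSO vehicle, serum-free induction medium). Up- or down-regulation fitted against DMSO.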
# [16] = read-out: solute carrier (SLC22A1), SLC22A1 (gene 6580); assay: LTEA_HepaRG_SLC22A1: Life Technologies and Expression Analysis (LTEA) Assay for solute carrier (SLC22A1) using HepaRG (AID 2283524);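 for AC50: differentiated human HepaRG liver cells in serum-free induction medium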
# In short: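 qRT-PCR readout (TaqMan, Fluidigm arrays) of SLC22A1 transcript, normalized to three housekeeping genes; bidirectional curve fit relative to 0.5% DMSO vehicle. Differentiated human HepaRG cells, 48 h chemical exposure, top concentration 100 uM, half-log steps, eight points.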
# [17] = read-out: succinate dehydrogenase complex iron sulfur subunit B (SDHB), SDHB (gene 6390); assay: LTEA_HepaRG_SDHB: Life Technologies and Expression Analysis (LTEA) Assay for succinate dehydrogenase complex iron sulfur subunit B (SDHB) using HepaRG (AID 2283528)
# In short: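 SDHB transcript level read by TaqMan qRT-PCR, housekeeping-normalised (ACTB, GAPDH, POLR2A), after 48 h chemical treatment of plated HepaRG cells; eight concentrations top 100 uM, half-log steps, 0.5% DMSO, duplicates; fitted both directions against DMSO.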
# Sequence of Nuclear factor erythroid 2-related factor 2 (Homo sapiens) (Q16236 whole entry, looked up): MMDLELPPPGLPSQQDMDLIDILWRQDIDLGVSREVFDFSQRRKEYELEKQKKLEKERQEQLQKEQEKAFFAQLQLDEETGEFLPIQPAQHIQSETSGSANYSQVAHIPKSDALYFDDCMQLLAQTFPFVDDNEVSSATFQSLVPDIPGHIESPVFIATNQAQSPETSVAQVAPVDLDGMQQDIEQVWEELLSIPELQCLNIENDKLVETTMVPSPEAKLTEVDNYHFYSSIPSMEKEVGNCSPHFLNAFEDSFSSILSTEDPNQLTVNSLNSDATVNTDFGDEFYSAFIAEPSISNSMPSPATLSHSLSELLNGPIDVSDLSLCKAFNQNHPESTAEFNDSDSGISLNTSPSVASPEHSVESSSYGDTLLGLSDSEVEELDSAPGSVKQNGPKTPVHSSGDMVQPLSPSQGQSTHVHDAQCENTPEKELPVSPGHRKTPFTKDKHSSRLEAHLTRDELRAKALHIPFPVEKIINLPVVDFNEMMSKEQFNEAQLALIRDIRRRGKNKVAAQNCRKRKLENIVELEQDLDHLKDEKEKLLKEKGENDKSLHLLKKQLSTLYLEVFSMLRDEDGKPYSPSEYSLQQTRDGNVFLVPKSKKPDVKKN
# Sequence of Signal transducer and activator of transcription 3 (Homo sapiens) (P40763 whole entry, looked up): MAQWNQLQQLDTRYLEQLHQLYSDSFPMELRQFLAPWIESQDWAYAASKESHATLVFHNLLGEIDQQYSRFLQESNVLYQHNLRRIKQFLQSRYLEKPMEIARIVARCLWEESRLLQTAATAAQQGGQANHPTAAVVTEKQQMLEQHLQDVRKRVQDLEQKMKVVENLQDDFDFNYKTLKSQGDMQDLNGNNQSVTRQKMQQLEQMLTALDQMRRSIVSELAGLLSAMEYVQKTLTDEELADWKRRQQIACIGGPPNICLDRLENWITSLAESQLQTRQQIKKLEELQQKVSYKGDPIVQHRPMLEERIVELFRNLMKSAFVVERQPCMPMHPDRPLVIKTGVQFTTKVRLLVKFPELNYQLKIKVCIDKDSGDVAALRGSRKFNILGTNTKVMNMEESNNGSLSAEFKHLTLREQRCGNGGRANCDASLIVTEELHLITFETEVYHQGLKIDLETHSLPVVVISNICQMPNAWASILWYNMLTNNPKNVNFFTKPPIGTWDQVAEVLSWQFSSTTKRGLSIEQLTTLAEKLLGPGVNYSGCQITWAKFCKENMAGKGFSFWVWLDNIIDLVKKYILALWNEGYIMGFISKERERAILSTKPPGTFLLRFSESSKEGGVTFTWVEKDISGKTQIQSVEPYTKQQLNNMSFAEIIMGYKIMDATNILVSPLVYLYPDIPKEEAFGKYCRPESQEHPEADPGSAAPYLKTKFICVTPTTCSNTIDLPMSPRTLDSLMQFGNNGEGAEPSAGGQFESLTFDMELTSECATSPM
# Sequence of Cellular tumor antigen p53 (Homo sapiens) (P04637 whole entry, looked up): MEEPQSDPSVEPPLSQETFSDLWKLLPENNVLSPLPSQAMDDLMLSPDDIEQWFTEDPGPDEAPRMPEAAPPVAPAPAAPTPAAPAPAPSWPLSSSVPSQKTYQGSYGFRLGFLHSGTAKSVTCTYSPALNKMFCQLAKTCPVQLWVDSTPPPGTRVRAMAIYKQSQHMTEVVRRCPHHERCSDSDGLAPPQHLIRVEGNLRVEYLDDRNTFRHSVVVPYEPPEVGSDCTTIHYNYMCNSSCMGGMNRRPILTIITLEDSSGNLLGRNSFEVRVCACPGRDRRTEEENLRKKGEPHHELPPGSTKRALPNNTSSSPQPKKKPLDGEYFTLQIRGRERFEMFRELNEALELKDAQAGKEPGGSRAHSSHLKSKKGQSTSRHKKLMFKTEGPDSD
smiles,measurement,setting,value
Oc1ccc(C(c2ccc(O)cc2)C(Cl)(Cl)Cl)cc1,AC50,"MYC, MYC (gene 4609)",78 µM (active)
same,AC50,[1],90.5 µM (active)
same,AC50,[2],74.8 µM (active)
same,AC50,[3],82.3 µM (active)
same,AC50,[4],76.9 µM (active)
same,outcome,[5],inactive
same,AC50,[6],82.7 µM (active)
same,AC50,[7],78.2 µM (active)
same,AC50,[8],76.8 µM (active)
same,outcome,[9],inactive
same,AC50,[10],84.3 µM (active)
same,AC50,[11],80.7 µM (active)
same,AC50,[12],87.1 µM (active)
same,AC50,"TIMP1, TIMP1 (gene 7076)",79.2 µM (active)
same,AC50,[13],87.3 µM (active)
same,outcome,[14],inactive
same,AC50,[15],90.4 µM (active)
CC(=O)S[C@@H]1CC2=CC(=O)CC[C@]2(C)[C@H]2CC[C@@]3(C)[C@@H](CC[C@@]34CCC(=O)O4)[C@H]12,outcome,"MYC, MYC (gene 4609)",inactive
same,outcome,[1],inactive
same,outcome,[2],inactive
same,outcome,[3],inactive
same,outcome,[4],inactive
same,AC50,[16],55.5 µM (active)
same,AC50,[5],50 µM (active)
same,outcome,[6],inactive
same,outcome,[7],inactive
same,outcome,[8],inactive
same,AC50,[9],50.4 µM (active)
same,AC50,[10],50 µM (active)
same,outcome,[11],inactive
same,outcome,[12],inactive
same,outcome,"TIMP1, TIMP1 (gene 7076)",inactive
same,outcome,[13],inactive
same,AC50,[14],36.5 µM (active)
same,outcome,[15],inactive
C#CCOC(=O)[C@@H](C)Oc1ccc(Oc2ncc(Cl)cc2F)cc1,outcome,"MYC, MYC (gene 4609)",inactive
same,outcome,[1],inactive
same,outcome,[2],inactive
same,outcome,[3],inactive
same,outcome,[4],inactive
same,outcome,[16],inactive
same,AC50,[5],50 µM (active)
same,outcome,[6],inactive
same,outcome,[7],inactive
same,outcome,[8],inactive
same,outcome,[9],inactive
same,outcome,[10],inactive
same,outcome,[11],inactive
same,outcome,[12],inactive
same,outcome,"TIMP1, TIMP1 (gene 7076)",inactive
same,outcome,[13],inactive
same,outcome,[14],inactive
same,outcome,[15],inactive
COC(=O)c1ccc(I)cc1S(=O)(=O)NC(=O)Nc1nc(C)nc(OC)n1,outcome,"MYC, MYC (gene 4609)",inactive
same,outcome,[1],inactive
same,outcome,[2],inactive
same,outcome,[3],inactive
same,outcome,[4],inactive
same,outcome,[5],inactive
same,outcome,[6],inactive
same,outcome,[7],inactive
same,outcome,[9],inactive
same,outcome,[10],inactive
same,outcome,[11],inactive
same,outcome,[12],inactive
same,outcome,"TIMP1, TIMP1 (gene 7076)",inactive
same,outcome,[13],inactive
same,outcome,[14],inactive
same,outcome,[15],inactive
O=C(O)c1ccccc1,outcome,"MYC, MYC (gene 4609)",inactive
same,outcome,[1],inactive
same,outcome,[2],inactive
same,outcome,[3],inactive
same,outcome,[4],inactive
same,outcome,[5],inactive
same,outcome,[6],inactive
same,outcome,[7],inactive
same,outcome,[17],inactive
same,outcome,[8],inactive
same,outcome,[9],inactive
same,outcome,[10],inactive
same,outcome,[11],inactive
same,outcome,[12],inactive
same,outcome,"TIMP1, TIMP1 (gene 7076)",inactive
same,outcome,[13],inactive
same,outcome,[14],inactive
same,outcome,[15],inactive
COC(=O)CSc1cc(N=c2sc(=O)n3n2CCCC3)c(F)cc1Cl,outcome,"MYC, MYC (gene 4609)",inactive
same,outcome,[1],inactive
same,outcome,[2],inactive
same,outcome,[3],inactive
same,outcome,[4],inactive
same,outcome,[5],inactive
same,outcome,[6],inactive
same,outcome,[7],inactive
same,outcome,[8],inactive
same,outcome,[9],inactive
same,outcome,[10],inactive
same,outcome,[11],inactive
same,outcome,[12],inactive
same,outcome,"TIMP1, TIMP1 (gene 7076)",inactive
same,outcome,[13],inactive
same,outcome,[14],inactive
same,outcome,[15],inactive
CC(=O)[C@H]1CC[C@H]2[C@@H]3CCC4=CC(=O)CC[C@]4(C)[C@H]3CC[C@]12C,AC50,"MYC, MYC (gene 4609)",34.3 µM (active)
same,AC50,[1],66 µM (active)
same,AC50,[2],7.52 µM (active)
same,AC50,[3],87.5 µM (active)
same,AC50,[4],87.5 µM (active)
same,AC50,[5],22.9 µM (active)
same,AC50,[6],62.1 µM (active)
same,outcome,[7],inactive
same,AC50,[8],63.1 µM (active)
same,AC50,[9],75.2 µM (active)
same,AC50,[10],38.5 µM (active)
same,AC50,[11],33.1 µM (active)
same,AC50,[12],91.8 µM (active)
same,AC50,"TIMP1, TIMP1 (gene 7076)",22.2 µM (active)
same,AC50,[13],90.6 µM (active)
same,outcome,[14],inactive
same,outcome,[15],inactive
